HIV RNase H inh-1: blocks HIV-1 RNase H cleavage of RNA/DNA duplex; actives 1.9% (n = 65,000); AID 565; P04585; RT-RNase H RNA/DNA duplex cleavage, fluorescence; inhibition, % at 10 µM; in the data active = inhibition above about 50%
RmlCD inh mix: inhibitors of RmlC and RmlD coupled enzymes; RmlC/RmlD coupled enzyme inhibition, 384-well mixture HTS; inhibition, % at 5.5 µM; actives 0.39% (n = 110,000); AID 1532; in the data active = inhibition above about 30%, passing the limit was not always enough; inconclusive = no clear call, values can overlap the other calls
HIV RNase H inh-2: confirmation of HIV-1 reverse transcriptase RNase H inhibitors; shares compounds with HIV RNase H inh-1; Recombinant RT RNase H, fluorescent RNA/DNA duplex cleavage; inhibition, % at 10 µM; actives 39% (n = 1,000); AID 651; in the data active = inhibition above about 48%; inconclusive = no clear call, values can overlap the other calls
Numbers without * were called inactive; ? = inconclusive; . = not tested or not shown. Shown is part of a subset that was picked to be rich in hits.

SMILES | HIV RNase H inh-1 | RmlCD inh mix | HIV RNase H inh-2
N#Cc1nc(-c2cccs2)oc1NCc1ccccc1 | -29 | 47 | .
O=C1c2ccccc2S(=O)(=O)N1CCOc1ccccc1 | -28 | 20 | .
CSc1nnc2c(n1)OC=Nc1ccccc1-2 | -11 | -8 | .
C=CCn1c(SCC(=O)NCc2ccco2)nc2sc3c(c2c1=O)CCCC3 | . | -13 | .
Cc1cc(C)n2c3c(c(C#N)c2n1)CC(C)(C)OC3 | -3 | 11 | .
O=C1CC(N2CCN(c3ccc(O)cc3)CC2)C(=O)N1Cc1cccs1 (stereo not given) | 81* | -5 | 20
O=c1/c(=C/c2ccccn2)sc2nc3ccccc3n12 | 60* | . | 79*
N#CC(c1ccc(Cl)cc1)c1ccc(Cl)nn1 (stereo not given) | . | -2 | .
CCN(CC)c1ccc(C=N/C(C#N)=C(\N)C#N)cc1 | 80* | 14 | 45
O=C(CSc1nc2sc3c(c2c(=O)n1-c1ccccc1)CCCC3)NCc1ccco1 | 62* | . | 53*
O=C(Nc1ccc(N2CCCCC2)cc1)c1ccccc1 | 12 | -9 | .
Cc1ccc(CNC(=O)C2CC3Cn4c(nc5cc(Cl)c(Cl)cc54)C3N2C)o1 (stereo not given) | . | 0 | .
Cc1cc(NCCCN(C)C)n2nc(-c3cccs3)cc2n1 | . | -10 | .
c1ccc(N2CCN(c3nc4cc5c(cc4s3)OCO5)CC2)cc1 | 76* | 13 | 76*
Oc1ccc2c(c1)C1CCCC1(N1CCOCC1)O2 (stereo not given) | 68* | 9 | 33
COc1ccc(NC(=O)Cn2cccc2)cc1Cl | -1 | -10 | .
CCOC(=O)c1c(N)sc2c1CCC1C(=O)N(C3CCCCC3)C(=O)C21 (stereo not given) | 74* | -5 | 68*
Cc1ccccc1CS(=O)(=O)c1cnc2ccccc2n1 | . | -5 | .
Cc1ccc(-c2cc(C(=O)NC3=NCCS3)c3cc(Br)ccc3n2)o1 | 95* | 10 | 80*
O=C(Nc1nnc(CC(=O)N2CCCC2)s1)c1cnccn1 | -3 | . | .
Cc1ccc(S(=O)(=O)N2CCN(CC(=O)NC(=O)NCc3ccccc3)CC2)cc1C | . | 14 | .
COC(=O)c1cnc2ccccc2n1 | . | -11 | .
CN(C[C@H](CC1CCCCC1)N(C[C@H](Cc1ccccc1)N(CCc1ccccc1)N=O)N=O)N=O | . | -8 | .
Cc1nnc(N(C)C(=O)c2cccnc2)s1 | -6 | 13 | .
CN(NC(=O)c1ccc(Cl)cc1)c1cccc(Cl)n1 | . | -10 | .
SMILES | HIV RNase H inh-1 | RmlCD inh mix | HIV RNase H inh-2
CCOC(=O)c1cc(NC(=O)c2ccoc2C)cc(C(=O)OCC)c1 | -13 | 106 | .
CC(=O)c1ccc(C#CC(C)(C)O)s1 | -10 | 4 | .
O=C(CSc1nc2ccccc2s1)Nc1nccs1 | . | 14 | .
COc1cccc(-c2nnc3n2N=C(c2cccc(Br)c2)CS3)c1 | 54* | -3 | ?
Cc1ccc(C2C(C#N)=C(N)SC(N)=C2C#N)cc1 | 67* | . | 26
COC(=O)C1=C[C@@H](C(=O)OC)[C@@H]2C3=C(C(=O)[C@@]2(C)NC(=O)c2ccccc2)[C@H](C)C(C(=O)OC)=C(C(=O)OC)[C@@H]3C1 | . | -3 | .
O=C(CSc1nnc(-c2ccc(Cl)cc2Cl)n1C1CCCCC1)N1CCCC1 | . | 6 | .
c1ccc(-c2cnc(-c3cccnc3)o2)cc1 | -44 | 20 | .
CCNC(=O)c1sc(-c2ccccc2)nc1C | -10 | -13 | .
CCOC(=O)Cn1c(=O)oc2cc(S(=O)(=O)Nc3cc(OCC)ccc3OCC)ccc21 | 2 | -6 | .
CCn1cc(C(=O)NCc2ccco2)c(=O)c2cc(S(=O)(=O)N3CCc4ccccc4C3)ccc21 | 65* | 0 | 63*
COc1ccc(Br)cc1C1CC(=O)N2CN(Cc3ccccc3)CSC2=C1C#N (stereo not given) | 31 | -3 | .
CCCCCn1c(C(Cc2ccccc2)NC(=O)COC)nc2ccccc21 (stereo not given) | . | -12 | .
Cc1ccc2nc(-c3cccc(NC(=O)c4ccc5c(c4)OCCO5)c3)oc2c1 | 14 | 2 | .
COc1cccc(CN2C(=O)[C@@H]3Cc4c([nH]c5ccccc45)C(C)(C)N3C2=O)c1 | . | -19 | .
O=C1CN(c2nc3ccccc3n3cnnc23)CC(=O)N1CCc1ccccc1 | -9 | 4 | .
NC(=O)c1cc(Cc2ccccc2)sc1NC(=O)c1ccco1 | 89* | -3 | 31
O=C(c1csc2c1CCCC2)n1cccn1 | -17 | . | .
Cc1cc2c(c(=O)n1CCc1ccccc1)C(c1ccco1)C(C#N)=C(N)O2 (stereo not given) | . | 7 | .
CC(C)Oc1ccc(-c2nn(-c3ccccc3)cc2/C=c2\sc3ncnn3c2=O)cc1 | 70* | . | ?
COc1ccc(S(=O)(=O)Nc2ccc(O)c3ccccc23)cc1 | 92* | 10 | 57*
O=C(NC1CCCCC1)C1CCCN1S(=O)(=O)c1cccc2nsnc12 (stereo not given) | -1 | 5 | .
O=C(COC(=O)c1ccccc1Nc1ccc(SC(F)F)cc1)NCc1ccco1 | . | 3 | .
Cc1ccc(-n2c(N)c(C(=O)N3CCOCC3)sc2=S)cc1 | 95* | -2 | 76*
Cc1ccc(NC(=O)CSc2nnc(-c3ccco3)c(-c3ccco3)n2)cc1 | 97* | -6 | 28
SMILES | HIV RNase H inh-1 | RmlCD inh mix | HIV RNase H inh-2
O=C(Nc1nnc(Cc2ccccc2)s1)c1ccco1 | . | 3 | .
CCOC(=O)CCc1c(C)nc(SCCCn2c(=O)[nH]c3ccccc32)c(C#N)c1C | 86* | 6 | 20
N#Cc1c(-c2ccccc2)ccn(Cc2ccc(Cl)cc2)c1=O | . | 10 | .
COc1ccc(-c2cc(C(=O)Nc3c(C)nn(Cc4ccc(Cl)cc4)c3C)no2)cc1 | 62* | -10 | -6
CCn1c(=N)c(C(=O)NC)cc2c(=O)n3cccc(C)c3nc21 | -24 | . | .
CC1(C)CC(=O)C2=C(C1)Nc1ccccc1NC2c1cccnc1 (stereo not given) | 4 | -16 | .
COc1ccc(NC(=O)c2cc(-c3ccc(OC)c(OC)c3)on2)cc1OC | 81* | . | 32
c1ccc2[nH]c(SN3CCOCC3)nc2c1 | 91* | 13 | 66*
Cc1c(C(=O)N2CCCc3ccccc32)oc2ccc(S(=O)(=O)N3CCOCC3)cc12 | -74 | -3 | .
Cc1cc(NC(=O)CSc2ccc(-c3nc4cc(C)c(C)cc4[nH]3)cn2)no1 | 70* | -39 | 72*
C[C@]12C(=O)N(c3ccc(Cl)cc3)C(=O)N1[C@@H]1c3ccccc3OC[C@@H]1[C@H]2c1ccccc1 | . | -7 | .
O=C(/C=C/c1cccs1)N1CCC2(CC1)Oc1ccc(Cl)cc1C(=O)C21CC(c2cccnc2)=NO1 (stereo not given) | . | 2 | .
COc1ccc2nc(SCC(=O)Nc3c(C)cccc3C)[nH]c2c1 | . | 5 | .
CCn1c2ccccc2c2cc(/C=N/n3cnnc3)ccc21 | -52 | 5 | .
Cc1c(-c2c(C#N)c(N)nc3c2CCCCCC3)cnn1C | . | 13 | .
C=CCn1c(=O)c(C(=O)Nc2cccnc2)c(O)c2ccccc21 | . | 7 | .
CSCSC1=C(C#N)C(c2ccccc2Cl)C(C(C)=O)=C(C)N1 (stereo not given) | 70* | -3 | 42
CCCCn1c(=O)c(C(=O)Nc2nc3ccccc3[nH]2)c(O)c2ccccc21 | 22 | . | .
O=C(O)C(O)c1ccco1 (stereo not given) | 57* | . | 48
